Experimental findings from PubChem BioAssay (NCATS) are described below.

Assay [1] in a line: Cell Viability - BJ (AID 421; calls by dose curve;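 also: potency is read from the fitted curve at half-maximal effect; cells exposed to compound for 40 hours at 37 °C before readout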). The note with it: BJ fibroblast viability, qHTS. The procedure, abridged:
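Normal human BJ foreskin fibroblasts, 1500/well in complete medium, treated 40 hr at 37 °C. Cellular ATP by CellTiter-Glo luminescence; normalized to DMSO and 100 uM tamoxifen, AC50 from Hill fit.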
A general note: Quantitative high-throughput screening tests each substance at several concentrations.

Assay [2] in a line: Cell Viability - Jurkat (AID 426;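 active = dose-dependent loss of cell ATP signal giving a full or clear fitted curve, ranked by lower potency value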; also: potency is read from the fitted curve at half-maximal effect). The following applies: qHTS. In outline:
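Jurkat (Clone E6-1) cells, 5000/well in complete medium, exposed to compounds for 40 hr at 37C; intracellular ATP measured by CellTiter-Glo luminescence after 20 min at room temperature. AC50 from Hill fits.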

The nature of assay [3]: Cell Viability - Hek293 (AID 427;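 active = compounds whose dose-response curve shows a full or clear partial loss of cell viability, called from curve shape rather than a numeric limit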;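 also: potency is read from the fitted curve at half-maximal effect; cells exposed to compound for 40 hours at 37 °C before reading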). The following applies: qHTS. The procedure, abridged:
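HEK293 cells in complete medium were exposed to compound for 40 hr at 37 °C, then cellular ATP was read by CellTiter-Glo luminescence. Data were normalized to DMSO (basal) and 100 uM tamoxifen (100% inhibition), and AC50 came from Hill fits.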

Assay [4] can be described thus: Cell Viability - HepG2 (AID 433; calls by dose curve;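 also: potency is read from the fitted curve at half-maximal effect; potency for ATP loss meaning cytotoxicity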). The note with it: qHTS. In outline:
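In this qHTS format, a 40 h, 37 °C compound incubation of HepG2 cells in complete medium precedes a 20 min CellTiter-Glo step at room temperature. Tamoxifen and doxorubicin serve as positive controls; Hill-equation fits yield AC50.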

Assay [5] is described as follows: Cell Viability - MRC5 (AID 434; calls by dose curve;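 also: potency is read from the fitted curve at half-maximal effect; potency reflects cytotoxicity seen as loss of intracellular ATP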). The following applies: MRC5 lung fibroblast viability, qHTS. The procedure, abridged: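 MRC5 normal human lung fibroblasts (1500/well) were treated with compounds for 40 hr at 37 °C in complete medium, and viable cells were measured as intracellular ATP by CellTiter-Glo luminescence. AC50 came from Hill fits, normalized to DMSO and 100 uM tamoxifen.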

The target in assay [6] is Mitogen-activated protein kinase 10 (Mus musculus) (UniProt Q61831). Nature of the assay: JNK3 AlphaScreen Assay (AID 530; active = well fitted curve in either direction with a large enough effect, not every such curve was filed as active;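 also: kinase came from lysate of stimulated human HepG2 cells; signal reports phosphorylation of biotinylated GST-cJun 1-79 at Ser73 with 10 µM ATP; % is scaled to controls: 0 for no effect and ±100 for the full control effect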). The note with it: JNK3 lysate, c-Jun phosphorylation; series mostly up to 57.1 µM. In outline:
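Inhibitors reduce antibody binding to phosphorylated biotin-cJun, lowering AlphaScreen luminescence. Lysates from HepG2 cells pre-activated by IL-1beta plus TNF-alpha supplied JNK3; compounds were titrated.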

The nature of assay [7]: Cell Viability - N2a (AID 540).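 Also: plate controls were DMSO alone for no effect and tamoxifen control for full effect; nearly all actives have a fitted effect of over 45% in size.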 The following applies: N2a mouse neuroblastoma cell viability; series mostly up to 92.2 µM. The procedure, abridged:
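Mouse neuroblastoma N2a cells, 1500/well, exposed to compounds 40 h at 37 °C in complete medium. Viability measured as cellular ATP by CellTiter-Glo luminescence; AC50 from Hill fits of concentration-response.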

Assay [8] in a line: Cell Viability - NIH 3T3 (AID 541).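 Also: plate controls were DMSO alone for no effect and tamoxifen positive control for full effect; nearly all actives have a fitted effect of over 25% in size.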 The note with it: NIH 3T3 cell viability, qHTS; at 92.2 µM (top of the series). In outline:
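Mouse NIH 3T3 fibroblasts, 1000 cells/well, rested 5 hr at 37 °C, then exposed to compound for 40 hr at 37 °C in complete medium. Viability read as intracellular ATP by CellTiter-Glo luminescence; AC50 from Hill-equation fits of concentration-response data.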

The nature of assay [9]: Cell Viability - HUV-EC-C (AID 542). Also: % is scaled to controls: 0 for no effect and ±100 for the full control effect; nearly all actives have a fitted effect of over 35% in size. The note with it: HUV-EC-C endothelial cell viability, qHTS; series mostly up to 92.2 µM. The procedure, abridged: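 HUV-EC-C human vascular endothelial cells, 1000/well, exposed to compound for 40 hr at 37 °C in complete medium. Intracellular ATP was read by CellTiter-Glo luminescence. AC50 came from Hill-equation fits of concentration-response data.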

The nature of assay [10]: Cell Viability - H-4-II-E (AID 543). Also: nearly all actives have a fitted effect of over 35% in size. Also: potency is read from the fitted curve at half-maximal effect. The following applies: H-4-II-E rat hepatoma viability; series mostly up to 92.2 µM. In outline:
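Rat hepatoma H-4-II-E cells, 1500 per well, treated 40 h at 37 °C in complete medium. Cellular ATP read by CellTiter-Glo luminescence; AC50 from Hill fits of concentration-response.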

Assay [11] in a line: Cell Viability - SH-SY5Y (AID 544). Also: nearly all actives have a fitted effect of over 55% in size. Also: potency is read from the fitted curve at half-maximal effect. The note with it: SH-SY5Y neuroblastoma cell viability; series mostly up to 92.2 µM. In outline: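 SH-SY5Y human neuroblastoma cells (1500/well) incubated 5 h, then compound-treated 40 h at 37 °C in complete medium. Viability read as intracellular ATP by CellTiter-Glo luminescence after 20 min; AC50 from Hill-equation fits of qHTS concentration-response.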

A short description of assay [12]: Cell Viability - Renal Proximal Tubule (AID 545).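 Also: 0% = DMSO only and -100% = 100 µM tamoxifen; nearly all actives have a fitted effect of over 40% in size.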 The note with it: renal proximal tubule cells viability; series mostly up to 91.7 µM. In outline: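 In this qHTS format, normal rat kidney-derived proximal tubule cells in complete culture medium receive compound titrations, then sit 40 hours at 37 °C before luciferase-based ATP quantitation; potency is reported as AC50 from concentration-response curves.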

Assay [13] is described as follows: Cell Viability - Mesenchymal (AID 546).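 Also: cells exposed to compound for 40 hours before reading; 0% = DMSO only and -100% = 100 µM tamoxifen.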 The note with it: mesenchymal cells viability, qHTS; series mostly up to 91.7 µM. The procedure, abridged:
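Normal human renal glomerulus-derived kidney mesenchymal cells, 1000 per well in complete medium, were treated with compounds for 40 hr at 37 °C. Viability was read as intracellular ATP by CellTiter-Glo luminescence; AC50 values came from Hill-equation fits of qHTS concentration-response data.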

Assay [14] can be described thus: AP1 Signaling Pathway (AID 357; active = well fitted curve in either direction with a large enough effect, not every such curve was filed as active;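 also: ME-180 reporter cells stimulated with EGF at its EC50 level; % is scaled to controls: 0 for no effect and ±100 for the full control effect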). The following applies: ME-180 AP-1-bla reporter, EGF-induced, beta-lactamase ratio, 5 h; series mostly up to 17.2 µM. In outline:
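Cells are seeded overnight, exposed to compound titrations and an EC50 level of EGF for 5 hours at 37 °C, then loaded with CCF4 dye for 2.5 hours. Beta-lactamase activity under the AP-1 element is read as a blue/green ratio.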

Assay [15] is described as follows: Cell Viability - SK-N-SH (AID 435; calls by dose curve;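 also: potency is read from the fitted curve at half-maximal effect; compound exposure lasted 40 h at 37 °C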). The note with it: SK-N-SH neuroblastoma cell viability qHTS. In outline: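 Human neuroblastoma line, 40 h exposure at 37 °C, ATP quantified via luciferase luminescence; DMSO and 100 uM tamoxifen define 0 and 100% inhibition for AC50 fitting.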
The nature of assay [16]: NFAT Signaling Pathway (AID 444; active = well fitted curve in either direction with a large enough effect, not every such curve was filed as active;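 also: carbachol stimulus at about its EC50 of 1 µM final; % is scaled to controls: 0 for no effect and ±100 for the full control effect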). The following applies: Jurkat NFAT-bla M1, carbachol, beta-lactamase ratio, 5 h; at 17.2 µM (top of the series). In outline: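 Jurkat cells carrying an NFAT-driven β-lactamase reporter and co-transfected muscarinic M1 receptor were treated with compound plus carbachol (1 uM final, an EC50 level) for 5 h at 37 °C. CCF4 loading followed for 1 h at RT; 460/530 nm ratio gave %activity.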

Assay [17] is described as follows: Stat Signaling Pathway (AID 446; active = well fitted curve in either direction with a large enough effect, not every such curve was filed as active;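 also: ME-180 cervical cancer cells given 40 pM IL-6 alongside compound; SIE-controlled beta-lactamase reporter measured as 460/530 nm FRET emission ratio; % is scaled to controls: 0 for no effect and ±100 for the full control effect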). The following applies: ME-180 SIE beta-lactamase reporter, IL-6 stimulated, 5 h; series mostly up to 17.2 µM. The procedure, abridged: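 ME-180 cells carrying a SIE-driven beta-lactamase reporter are stimulated with 40 pM IL-6 for 5 h at 37C in the presence of compound. The 460/530 nm FRET substrate ratio is read after 2.5 h at RT. Data are normalised to 300 pM IL-6 and to 125 nM JAK inhibitor controls.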

Assay [18] concerns the target Cytochrome P450 1A2 (Homo sapiens) (UniProt P05177). Kind of assay: p450-cyp1a2 (AID 410; calls by dose curve; also: potency is read from the fitted curve at half-maximal effect). The following applies: recombinant CYP1A2, luciferin-ME demethylation, luminescence; series mostly up to 57 µM. In outline:
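20nM CYP1A2 with 100uM Luciferin-ME (at Km) in 100mM KPO4; compound preincubated 10 min, NADPH regeneration added, 60 min at room temperature. Luciferin quantified by luminescence after detection reagent; normalized to 57 uM furafylline.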

Assay [19] addresses Glucocorticoid receptor (Homo sapiens) (UniProt P04150). Kind of assay: GR-GFP Redistribution (AID 450;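 active = compounds whose dose series gives a full or clear partial fitted curve of increased nuclear translocation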; also: potency is read from the fitted curve at half-maximal effect). The following applies: U2OS GR-GFP nuclear translocation, laser cytometry, 2 h.
For assay [20] the target is unchanged. Nature of the assay: GR-EFC Redistribution (AID 451; calls by dose curve; also: potency is read from the fitted curve at half-maximal effect). The following applies: CHO-K1 GR-EFC translocation, beta-gal luminescence, 2 h. In outline: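 CHO-K1 cells stably expressing nuclear-localized β-gal enzyme acceptor and GR fused C-terminally to the enzyme donor fragment; ligand-driven nuclear translocation restores β-gal by complementation. Compounds titrated up to 46 uM final, 2 h at 37 °C; luminescence read.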

Where “and” joins values, the source holds several entries; their conditions need not be identical. Equal values may be shown once. Values without a mark were called inactive. Results filed as inconclusive are left out. Calls of active or inactive are those of the source. Unless noted, calls follow the shape of the dose curve; as a rule, active = well fitted curve in the direction sought with a large enough effect; inconclusive = small, poorly fitted or top-dose-only effect, or another doubt; inactive = no such curve, though single readings can be large; an effect the other way counts as inactive or inconclusive.

Sequence of Glucocorticoid receptor (Homo sapiens) (P04150 whole entry, looked up, the tested form may be a part): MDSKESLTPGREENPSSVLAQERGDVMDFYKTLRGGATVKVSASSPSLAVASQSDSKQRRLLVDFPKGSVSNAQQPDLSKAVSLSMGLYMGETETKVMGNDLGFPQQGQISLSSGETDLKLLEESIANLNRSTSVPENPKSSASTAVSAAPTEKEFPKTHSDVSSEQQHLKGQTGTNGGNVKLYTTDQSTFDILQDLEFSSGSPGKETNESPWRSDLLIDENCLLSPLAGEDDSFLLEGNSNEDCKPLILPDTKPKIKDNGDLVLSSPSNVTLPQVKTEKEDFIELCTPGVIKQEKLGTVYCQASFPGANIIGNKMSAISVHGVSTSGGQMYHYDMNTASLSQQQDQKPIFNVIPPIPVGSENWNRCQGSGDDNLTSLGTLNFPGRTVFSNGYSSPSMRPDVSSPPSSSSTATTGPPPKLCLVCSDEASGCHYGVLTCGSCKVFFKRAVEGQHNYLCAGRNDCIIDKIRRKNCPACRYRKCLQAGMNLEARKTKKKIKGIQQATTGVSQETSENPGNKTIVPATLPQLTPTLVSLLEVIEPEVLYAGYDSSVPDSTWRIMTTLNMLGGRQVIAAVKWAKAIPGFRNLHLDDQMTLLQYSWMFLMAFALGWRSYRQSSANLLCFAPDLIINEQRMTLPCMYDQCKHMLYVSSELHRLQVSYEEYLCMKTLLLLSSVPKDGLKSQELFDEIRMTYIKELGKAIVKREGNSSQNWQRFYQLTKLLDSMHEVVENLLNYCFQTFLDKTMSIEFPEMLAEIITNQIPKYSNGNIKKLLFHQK
Sequence of Cytochrome P450 1A2 (Homo sapiens) (P05177 whole entry, looked up): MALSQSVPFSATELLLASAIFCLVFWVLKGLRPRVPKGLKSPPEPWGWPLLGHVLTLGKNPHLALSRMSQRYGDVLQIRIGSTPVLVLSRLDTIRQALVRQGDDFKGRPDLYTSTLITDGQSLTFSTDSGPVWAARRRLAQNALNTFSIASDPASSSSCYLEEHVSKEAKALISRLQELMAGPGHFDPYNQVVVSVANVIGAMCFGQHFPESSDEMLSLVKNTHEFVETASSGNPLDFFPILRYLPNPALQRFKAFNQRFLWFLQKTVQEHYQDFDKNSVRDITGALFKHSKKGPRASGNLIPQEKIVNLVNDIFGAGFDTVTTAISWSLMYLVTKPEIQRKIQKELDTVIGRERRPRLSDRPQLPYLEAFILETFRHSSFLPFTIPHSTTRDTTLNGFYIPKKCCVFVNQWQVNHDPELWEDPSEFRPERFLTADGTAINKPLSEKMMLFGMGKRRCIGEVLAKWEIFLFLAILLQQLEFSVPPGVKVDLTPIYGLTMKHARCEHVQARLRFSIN

In the case of `CCOC(=O)CC(SP(=S)(OC)OC)C(=O)OCC` (stereo unspecified), the Potency was over 92 µM in [1]; over 92 µM in assay [2]; over 92 µM in assay [3]; over 92 µM in assay [4]; over 92 µM in assay [5]; 12.6 µM (active) in assay [11]. Further, the outcome in [6], in assay [7], in assay [12] and in assay [13] was inactive. In addition, the activity change, negative = cytotoxicity in assay [8] is -25.9%. In addition, the Potency entry in assay [9] and in assay [10] was “inactive” throughout.
For the compound `C[C@]12CCC(=O)C=C1CC[C@@H]1[C@@H]2CC[C@]2(C)C(=O)CC[C@@H]12`, the result in assay [14], in [17], in assay [6], in [7], in assay [12] and in [13] was inactive. Further, the Potency is over 92 µM in [1]; over 92 µM in assay [2]; 36.7 µM (active) in assay [3]; over 92 µM in assay [4]; over 92 µM in [5]; over 92 µM in [15]. In addition, the Potency in assay [10] is 25.1 µM (active). Also, in [16], the activity change, negative = inhibition was 7.44%. The activity change, negative = cytotoxicity in [8] is -137% (active) and -117% (active). The Potency result in assay [9] and in [11] was “inactive” each time.
`O=c1oc2ccccc2c(O)c1Cc1c(O)c2ccccc2oc1=O`: the Potency in assay [18] was 12.6 µM (active). The activity change, negative = inhibition in assay [16] is -5.31%.
As for `COP(=S)(OC)Oc1ccc(SC)c(C)c1`, the Potency in [1], in assay [2], in assay [3], in assay [4], in assay [5] and in assay [15] was over 92 µM each time. The outcome in assay [7], in assay [12] and in assay [13] was inactive. In [8], the activity change, negative = cytotoxicity is -11.1%. Also, the Potency result in [9], in assay [10] and in assay [11] was “inactive” throughout.
For `COc1ccc2c(c1)C13CCCC[C@@H]1C(C2)N(C)CC3` (stereo partly specified), the outcome in [14], in assay [17] and in assay [6] was inactive. In assay [16], the activity change, negative = inhibition was -1.88%. For the same compound, the Potency in assay [19] and in assay [20] was over 20.6 µM in each case.
Take `CCC(C)(C)c1ccc(O)cc1`: the Potency in assay [1], in assay [2], in [3], in assay [4], in [5] and in assay [15] was over 92 µM in each case. Besides, the result in assay [6], in assay [7], in assay [12] and in [13] was inactive. In [8], the activity change, negative = cytotoxicity is -23.4%. Besides, the Potency entry in [9], in [10] and in [11] was “inactive” throughout.
For the compound `C#C[C@]1(O)CC[C@H]2[C@@H]3CCC4=CC(=O)CC[C@]4(C)[C@H]3CC[C@@]21C`, the result in assay [14] and in assay [17] was inactive. Besides, in [16], the activity change, negative = inhibition is 2.09%. Besides, the Potency in assay [19] was 0.338 µM (active).
Consider `COc1c2c(cc3c1OCO3)CCN(C)C2`, for which the result in [14], in assay [17] and in assay [6] was inactive. Moreover, the Potency in assay [18] was 2 µM (active); in [19] it was over 20.6 µM; in assay [20], over 20.6 µM. Moreover, the activity change, negative = inhibition in [16] was -27%.
